Unmarked numbers belong to inactive results. No rule for the calls is given here.

The target in this test is Pantothenate synthetase (Mycobacterium tuberculosis (strain ATCC 25618 / H37Rv)) (UniProt P9WIL5). Description: Recombinant Mtb pantothenate synthetase (PanC) inhibitors, coupled enzyme, confirmatory (AID 375).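 Also: 0% = full reaction with vehicle and 100% = no enzyme background.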 The conditions noted are these: coupled enzyme assay; at 10 µM, stronger effect = higher value.
Chain of Pantothenate synthetase (Mycobacterium tuberculosis (strain ATCC 25618 / H37Rv)) (P9WIL5 whole entry, looked up): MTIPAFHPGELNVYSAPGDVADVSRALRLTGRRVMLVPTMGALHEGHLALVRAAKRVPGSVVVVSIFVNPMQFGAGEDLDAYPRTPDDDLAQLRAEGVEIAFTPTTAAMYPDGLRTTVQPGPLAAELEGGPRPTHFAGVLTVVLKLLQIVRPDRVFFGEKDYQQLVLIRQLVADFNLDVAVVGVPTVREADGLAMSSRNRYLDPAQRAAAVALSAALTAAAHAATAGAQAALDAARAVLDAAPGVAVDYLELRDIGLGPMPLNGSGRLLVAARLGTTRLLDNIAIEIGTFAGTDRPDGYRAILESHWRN
As to `CC(C)CNC(=O)c1ccccc1NC(=O)CN(c1ccc2c(c1)OCCO2)S(C)(=O)=O`, the inhibition was 0%.

Regarding `Cc1noc(C)c1C(=O)Nc1sc(C)c(C)c1C#N`, the inhibition is 2%.

As to `Cc1ccc(S(=O)(=O)Nc2nc3ccccc3nc2NCc2ccco2)cc1`, the inhibition is 3%.

Take `CCCOc1ccc(/C(O)=C2/C(=O)C(=O)N(CCCOC)C2c2ccncc2)cc1` (stereo not given): the inhibition is 4%.

As to `CCCCN(CCCC)CCCNC(=O)CC1Oc2ccc(C)cc2NC1=O` (stereo not given), the inhibition is 3%.

Take `Cc1cccc2cc(CN(CC3CCCO3)C(=O)c3cnccn3)c(=O)[nH]c12` (stereo not given): the inhibition was 0%.

On to `CCS(=O)(=O)c1nc2ccccc2n1CC(=O)N1CCOCC1`, for which the inhibition is 0%.

`Cc1ccc(C)c(N2CCN(C(=O)c3cc4ccccn4n3)CC2)c1`: the inhibition is 0%.

On to `CCOC(=O)c1[nH]c2ccccc2c1NC(=O)C(C)(C)C`, for which the inhibition is 0%.

Consider `c1ccc2c(c1)sc1nnnn12`, for which the inhibition is 12%.

Take `COc1ccccc1NC(=O)N1CCN(c2ccccc2F)CC1`: the inhibition was 0%.

Turning to `Cc1ccc(C)c(NC(=O)C2CCC(C)(C(=O)O)C2(C)C)c1` (stereo not given), the inhibition is 0%.

For `COc1cccc2cc(C(=O)n3ccc(C)n3)c(=O)oc12`, the inhibition was 1%.

For the compound `O=C(Nc1ccc2c(c1)OCO2)c1ccc(Br)c(S(=O)(=O)N2CCCC2)c1`, the inhibition was 1%.

As for `COC(=O)c1ccccc1NC(=O)c1noc2c1CCC2`, the inhibition was 0%.

For the compound `OC(CCN1CCCCC1)(c1ccccc1)c1ccccc1`, the inhibition is 3%.

For `COCCCn1c(SCC(=O)Nc2cccc(C)n2)nnc1-c1ccco1`, the inhibition is 0%.

Consider `CCOC(=O)c1ccc2[nH]c3c(c2c1)CN(C)CC3`, for which the inhibition was 1%.

Take `CCn1c(SCC(=O)N2CCCc3ccccc32)nnc1-c1cccs1`: the inhibition was 0%.

In the case of `COC(=O)c1ccccc1NC(=O)c1ccc(-c2ccccc2F)o1`, the inhibition was 0%.

Turning to `CCOC(=O)c1ccc(NC(=O)CCc2c(C)nc3ncnn3c2C)cc1`, the inhibition was 1%.

With `CCCc1n[nH]c2c1/C(=N/O)CC(c1ccccc1)C2` (stereo not given), the inhibition was 8%.

For the compound `CC(=O)c1ccc(NC(=O)CSc2nnc(-c3ccoc3C)n2Cc2ccccc2)cc1`, the inhibition is 0%.

`O=C(CSc1ncnc2c1oc1ccccc12)NCc1ccco1`: the inhibition is 6%.

As for `Cc1ccc(C)c(-n2c(Cc3cc(=O)[nH]c(=O)[nH]3)nnc2SCC(=O)NCc2ccco2)c1`, the inhibition was 0%.

Take `Cc1nn(Cc2ccc(C(=O)NC3CCCCC3)o2)c(C)c1Br`: the inhibition was 2%.

On to `COCCn1c(=O)[nH]c2cc(C(=O)NCc3cccnc3)ccc2c1=O`, for which the inhibition was 2%.

As to `CCOC(=O)c1sc(NC(=O)CNC(=O)Cn2cnc3sc(C)c(C)c3c2=O)nc1C`, the inhibition is 0%.

Turning to `CC(C)CC(=O)CN1C(=O)C2(OCCO2)c2ccccc21`, the inhibition is 0%.

For `CCOc1ccccc1NC(=O)CSc1c(C)n[nH]c1C`, the inhibition is 5%.

As for `CC(C)(Oc1ccc(Cl)cc1)C(=O)NC1CCSC1=O` (stereo not given), the inhibition is 0%.

Regarding `CC1(C)OC(=O)C(=CNc2ccccc2)C(=O)O1`, the inhibition was 4%.

For the compound `Cc1ccc(NC(=O)C2CC=CCC2C(=O)N2CCCCC2)cc1` (stereo not given), the inhibition is 0%.

Turning to `CCCCN1C(=O)C2C(C(=O)Nc3cccc(OC)c3)C3C=CC2(O3)C1C(=O)NC1CCCCC1C` (stereo not given), the inhibition is 0%.

For the compound `CCc1ccc2[nH]c(=O)c(C(c3nnnn3CC3CCCO3)N3CCN4CCCC4C3)cc2c1` (stereo not given), the inhibition is 4%.

As for `C=CCn1cnc2c(NCc3ccccc3)ncnc21`, the inhibition was 4%.

For `CCOC(=O)c1[nH]c(C)c(C(=O)NC)c1C`, the inhibition is 0%.

On to `Cc1nc2ncnn2c(N2CCC(C(=O)NCC3CCCO3)CC2)c1Cc1ccccc1` (stereo not given), for which the inhibition was 0%.

As to `CCO/C([O-])=N/c1c[n+](N2CCOCC2)no1`, the inhibition was 0%.

Take `Cc1ccc(S(=O)(=O)N2CCN(C(=O)CN3CCOCC3)C2C(C)C)cc1` (stereo not given): the inhibition is 0%.

The values are drawn from PubChem BioAssay.
